The full list was thinned out, with hits kept by preference.
IL-1B inflam inh: qHTS for Inhibitors of Inflammasome Signaling: IL-1-beta AlphaLISA Primary Screen | activity change, % at 57.5 µM | actives 4.7% (n = 360,000) | AID 743279, 2014 | THP-1 LPS/ATP IL-1B secretion, AlphaLISA, 16 h; active compounds read low; in the data active means activity change below about -50%; inconclusive means mostly about -30% to -49%
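THP-1 cells pretreated 1 hr with compounds (up to 57.5 uM final), then stimulated with LPS (250 ng/mL final) plus ATP (1.25 mM final); secreted IL-1B measured by AlphaLISA after 16 hr, decreased signal indicating inhibition.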
HT1080 IDH1KD tx: qHTS for induction of synthetic lethality in tumor cells producing 2HG: qHTS for the HT-1080-IDH1KD cell line | actives 2% (n = 360,000) | HT-1080 IDH1 knockdown viability, ATP luminescence, 48 h | AID 686971, 2013 | Potency, µM (doses to about 46.1 µM), inactives show at the top dose activity, negative = toxicity, actives largely listed as cytotoxic;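 further: potency means the concentration at half of the fitted maximal effect; 0% = DMSO wells and -100% = cell-free medium wells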
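Using the IDH1-knockdown HT-1080 line run in the same batch and compound series as the NT line, viability after 48 h at 37 °C was determined by CellTiter-Glo luminescence and expressed as % activity.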
HT1080-NT tox: qHTS for induction of synthetic lethality in tumor cells producing 2HG: qHTS for the HT-1080-NT fibrosarcoma cell line; HT-1080-NT fibrosarcoma viability, CellTiter-Glo ATP luminescence, 48 h; Potency, µM (titrated, usually from 46.1 µM), inactives show at the top dose activity, negative = less viability, actives largely listed as cytotoxic; actives 1.6% (n = 360,000); AID 686970, 2013;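 further: NT is the 2HG producing partner of a matched IDH1 knockdown line; potency means the concentration at half of the fitted maximal effect; 0% = DMSO-treated cells and -100% = media-only wells without cells; nearly all actives have a fitted effect of over 55% in size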
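Toxicity toward the 2HG-producing NT line was scored as %Activity, normalised to DMSO and no-cell wells, from CellTiter-Glo luminescence after 48 hours' treatment.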
DT40 TDP1 no CPT: qHTS for Inhibitors of human tyrosyl-DNA phosphodiesterase 1 (TDP1): qHTS in cells in absence of CPT. DT40 Tdp1-/- hTDP1 cells, no CPT, ATP luminescence, 48 h. Potency, µM (highest dose often 46.2 µM), for the others: at the top dose activity change, negative = growth inhibition, usual class: inhibitors. actives 15% (n = 420,000); further: potency means the concentration at half of the fitted maximal effect; nearly all actives have a fitted effect of over 55% in size
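Seeded 400 DT40-hTDP1 cells/well (vehicle DMSO, no 20 nM CPT); pinned compounds; ≥48 hr at 37 °C; CellTiter-Glo luminescence as viability measure.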
ALOX12 inh: Primary qHTS assay for inhibitors of human arachidonate 12S-lipoxygenase (ALOX12): Round 2; Polyunsaturated fatty acid lipoxygenase ALOX12 (Homo sapiens), P18054; Potency, µM (highest dose often 108 µM), inactives show top-dose activity change, negative = inhibition, hits mostly inhibitors; purified 12hLO, xylenol orange hydroperoxide absorbance; actives 1.1% (n = 580,000); further: potency means the concentration at half of the fitted maximal effect
Target sequence (P18054 whole entry, looked up): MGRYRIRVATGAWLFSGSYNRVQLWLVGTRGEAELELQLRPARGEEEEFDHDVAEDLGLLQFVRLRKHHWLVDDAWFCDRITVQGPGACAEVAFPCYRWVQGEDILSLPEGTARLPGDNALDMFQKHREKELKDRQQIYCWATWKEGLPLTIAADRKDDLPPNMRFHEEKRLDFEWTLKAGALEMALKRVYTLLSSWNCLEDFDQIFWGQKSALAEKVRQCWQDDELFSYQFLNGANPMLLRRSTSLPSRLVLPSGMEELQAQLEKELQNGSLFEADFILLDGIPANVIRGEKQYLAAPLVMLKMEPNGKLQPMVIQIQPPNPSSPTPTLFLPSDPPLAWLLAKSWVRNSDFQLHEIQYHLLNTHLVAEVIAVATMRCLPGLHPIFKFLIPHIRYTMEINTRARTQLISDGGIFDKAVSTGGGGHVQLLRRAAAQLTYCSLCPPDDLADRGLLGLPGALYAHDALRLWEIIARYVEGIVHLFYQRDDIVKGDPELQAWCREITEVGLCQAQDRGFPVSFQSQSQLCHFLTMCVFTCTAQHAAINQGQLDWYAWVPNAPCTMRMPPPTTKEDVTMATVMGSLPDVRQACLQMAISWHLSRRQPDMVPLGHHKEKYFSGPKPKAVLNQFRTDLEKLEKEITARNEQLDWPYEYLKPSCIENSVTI
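Purified human 12hLO at 150 nM in 25 mM Hepes, 0.01% Triton X-100, pH 7.0, preincubated 15 min at room temperature with compound. Reaction started with 40 uM arachidonic acid, 30 min at room temperature. Hydroperoxide measured by Fe-xylenol orange, 573/405 nm absorbance ratio.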
DT40 TDP1 CPT: qHTS for Inhibitors of human tyrosyl-DNA phosphodiesterase 1 (TDP1): qHTS in cells in presence of CPT; actives 12% (n = 420,000); Potency, µM (series often up to 46.2 µM), without a hit: at the top dose activity change, negative = growth inhibition, usual class: inhibitors; AID 686979, 2013; chicken DT40 Tdp1-/-;hTDP1 cells + 20 nM CPT, ATP luminescence, 48 h; further: potency means the concentration at half of the fitted maximal effect; nearly all actives have a fitted effect of over 55% in size
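Chicken DT40 Tdp1-/- cells stably complemented with human TDP1 were seeded at 400 cells/well in medium containing 20 nM camptothecin, exposed to pin-transferred compounds, and grown at 37 °C for at least 48 hr. Viability was read as ATP luminescence.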
An asterisk follows results filed as active; [ ] = another dose, or the depositor's remark. Unless noted, the call rests on the fitted dose curve; in most records, active means well fitted curve in the direction sought with a large enough effect; inconclusive means small, poorly fitted or top-dose-only effect, or another doubt; inactive means no such curve, though single readings can be large; an effect the other way counts as inactive or inconclusive. Unless noted, on the % scale 0 is the no-effect control and ±100 the full control effect.

Screening COC(=O)c1ccc(Oc2c(C)oc3cc(OCc4ccccc4)ccc3c2=O)cc1 returned ALOX12 inh 3%.
O=C(Nc1ccccc1C(F)(F)F)C12CC3CC(CC(C3)C1)C2 was read as ALOX12 inh 10%.
Screening COCCNC(=O)c1cc2c(-c3ccc(Cl)cc3)nn(C)c2s1 returned IL-1B inflam inh -12, HT1080 IDH1KD tx -14%, HT1080-NT tox -26%, DT40 TDP1 no CPT inconclusive, ALOX12 inh 0% and DT40 TDP1 CPT inconclusive.
Cn1c(=O)c2cc(C(=O)NCCCN3CCN(c4cccc(Cl)c4)CC3)sc2c2ccccc21 was read as DT40 TDP1 no CPT 2.9µM*, ALOX12 inh inconclusive and DT40 TDP1 CPT inconclusive.
Screening Cc1cc(C)n(-c2nc(NC(C)C)nc(NC(C)C)n2)n1 returned IL-1B inflam inh -5, HT1080 IDH1KD tx 0%, HT1080-NT tox -1%, DT40 TDP1 no CPT 1.5µM*, ALOX12 inh 11% and DT40 TDP1 CPT 1µM*.
For CCCCCn1c(=O)[nH]c2cc(C(=O)N3CCN(c4cccc(C(F)(F)F)c4)CC3)ccc2c1=O the results were DT40 TDP1 no CPT 7.3µM*, ALOX12 inh -7% and DT40 TDP1 CPT 10µM*.
`COc1ccc(C(c2nnnn2Cc2ccc(F)cc2)N2CCN(c3ccc(OC)cc3)CC2)cc1` (stereo not drawn) gave IL-1B inflam inh -22, HT1080 IDH1KD tx -11%, HT1080-NT tox -7%, DT40 TDP1 no CPT 15µM*, ALOX12 inh 41% and DT40 TDP1 CPT 23µM*.
`O=C(Cc1ccc(F)cc1)N1CCC2(CC1)NC(=O)N(Cc1ccc(F)cc1)C2=O` gave ALOX12 inh 6%.
CCN(C(=O)CSc1nnc(Cn2nnc3ccccc32)o1)c1nc(-c2ccccc2)cs1 was read as IL-1B inflam inh -5, HT1080 IDH1KD tx -7%, HT1080-NT tox 0%, DT40 TDP1 no CPT inconclusive, ALOX12 inh 0% and DT40 TDP1 CPT 23µM*.
For CC(C)CCN1CCOc2cc(C(=O)Nc3nccs3)ccc2C1 the results were ALOX12 inh 74%[176 µM].
For COc1cc(NC(=O)c2cccc(Cl)c2)ccc1NC(=O)c1cccs1 the results were HT1080 IDH1KD tx -3%, HT1080-NT tox 10%, DT40 TDP1 no CPT 18µM*, ALOX12 inh 7% and DT40 TDP1 CPT inconclusive.
`Nc1nccnc1C(=O)Nc1ccc(C(=O)NCC(F)(F)F)cc1` gave ALOX12 inh 8%.
`Cn1c(CSCc2ccc(Cl)cc2)nnc1SCC(=O)Nc1nccs1` gave IL-1B inflam inh -2, HT1080 IDH1KD tx -10%, HT1080-NT tox -14%, DT40 TDP1 no CPT inconclusive, ALOX12 inh -29% and DT40 TDP1 CPT inconclusive.
`COc1ccc(CCNC(=O)CSc2ccc3ccccc3c2)cc1OC` gave IL-1B inflam inh 2, HT1080 IDH1KD tx 2%, HT1080-NT tox 1%, DT40 TDP1 no CPT inconclusive, ALOX12 inh inconclusive and DT40 TDP1 CPT inconclusive.
`CC1CCN(Cc2ccc(-c3nnn(CC(=O)Nc4ccccc4Cl)n3)cc2)CC1` gave IL-1B inflam inh 10, HT1080 IDH1KD tx -9%, HT1080-NT tox -3%, DT40 TDP1 no CPT 21µM*, ALOX12 inh -4% and DT40 TDP1 CPT 16µM*.
CC(=O)c1ccc(OCCCC(=O)N2CCN(S(=O)(=O)c3cccs3)CC2)cc1 was read as IL-1B inflam inh -21, HT1080 IDH1KD tx -21%, HT1080-NT tox -22%, DT40 TDP1 no CPT 12µM*, ALOX12 inh 0% and DT40 TDP1 CPT inconclusive.
CCOc1ccc(S(=O)(=O)N2CC(=O)Nc3ccccc32)cc1C#N was read as IL-1B inflam inh 5, HT1080 IDH1KD tx 6%, HT1080-NT tox 6%, DT40 TDP1 no CPT -5%, ALOX12 inh -13% and DT40 TDP1 CPT -15%.
For CC1CCN(C(=O)Cn2c(=O)n(CCc3ccccc3)c(=O)c3ccccc32)CC1 the results were IL-1B inflam inh 5, HT1080 IDH1KD tx -11%, HT1080-NT tox -10%, DT40 TDP1 no CPT 16µM* and DT40 TDP1 CPT 15µM*.
Screening Nc1[nH]n2c(=O)c3c(nc2c1N=Nc1ccc(Cl)cc1)CCCC3 returned IL-1B inflam inh -19, HT1080 IDH1KD tx -2%, HT1080-NT tox -3%, DT40 TDP1 no CPT inconclusive, ALOX12 inh -6% and DT40 TDP1 CPT inconclusive.
`O=C(NCc1ccco1)C12CN(Cc3ccccc3)CC1C(c1ccc([N+](=O)[O-])cc1)=NO2` (stereo not drawn) gave IL-1B inflam inh -29, HT1080 IDH1KD tx -5%, HT1080-NT tox -13%, DT40 TDP1 no CPT inconclusive, ALOX12 inh inconclusive and DT40 TDP1 CPT 16µM*.
Screening CCN1c2cc(C(=O)NCc3ccc(Cl)cc3)ccc2C(=O)N2CCCCC21 (stereo not drawn) returned ALOX12 inh -21%.
For Cc1nc([N+](=O)[O-])c(Br)n1Cc1ccccc1 the results were IL-1B inflam inh -10, HT1080 IDH1KD tx inconclusive, HT1080-NT tox inconclusive, DT40 TDP1 no CPT 6.5µM*, ALOX12 inh 211% and DT40 TDP1 CPT 5.2µM*.
`C=CC[C@@H](CC(=O)N(CCO)Cc1ccccc1)C(=O)NCCOC(=O)[C@H](CC=C)CC(=O)OC(C)(C)C` gave IL-1B inflam inh -6, HT1080 IDH1KD tx -2%, HT1080-NT tox 10%, DT40 TDP1 no CPT inconclusive, ALOX12 inh 0% and DT40 TDP1 CPT inconclusive.
Screening O=C(Nc1ccc(NC(=O)C2CCCCC2)nc1)c1cccs1 returned IL-1B inflam inh -23, HT1080 IDH1KD tx -2%, HT1080-NT tox -6%, DT40 TDP1 no CPT 12µM*, ALOX12 inh -7% and DT40 TDP1 CPT inconclusive.
`COC(=O)c1cccc(NC(=O)c2cccc([N+](=O)[O-])c2)c1` gave IL-1B inflam inh -7, HT1080 IDH1KD tx 16%, HT1080-NT tox 23%, DT40 TDP1 no CPT -4%, ALOX12 inh 100% and DT40 TDP1 CPT 9%.
Screening Clc1ccc2c(N3CCN(CCCN4CCN(c5ccnc6cc(Cl)ccc56)CC4)CC3)ccnc2c1 returned ALOX12 inh 1%[22.9 µM].
For O=C(CSc1nnc(CN2CCCCC2)n1-c1ccccc1)c1ccc2c(c1)OCO2 the results were IL-1B inflam inh -7, HT1080 IDH1KD tx -1%, HT1080-NT tox -9%, DT40 TDP1 no CPT 21µM*, ALOX12 inh -6% and DT40 TDP1 CPT inconclusive.

Bioassay records deposited in PubChem BioAssay by National Center for Advancing Translational Sciences (NCATS).
